Data reported in PubChem BioAssay AID1851 (National Center for Advancing Translational Sciences (NCATS), 2009).
Where “and” joins values, the source holds several entries; their conditions need not be identical. Equal values may be shown once. Screen size: about 16,000 compounds; about 5,800 (36%) were called active. Another 23% or so got no clear call; they are omitted. Calls come from the whole dose curve; as a rule, active = well fitted curve in the direction sought with a large enough effect; inconclusive = small, poorly fitted or top-dose-only effect, or effect the other way; inactive = no such curve, though single readings can be large or run the other way. The list shows a part of the results.
% is set by controls: 0 for no effect and ±100 for the full control effect.

The molecules below were run against Cytochrome P450 2C19 (Homo sapiens) (UniProt P33261) (assay: Cytochrome panel assay with activity outcomes). Details: recombinant CYP, pro-luciferin dealkylation, luminescence, p450-cyp2c19; series mostly up to 57.1 µM.
Chain of Cytochrome P450 2C19 (Homo sapiens) (P33261 whole entry, looked up): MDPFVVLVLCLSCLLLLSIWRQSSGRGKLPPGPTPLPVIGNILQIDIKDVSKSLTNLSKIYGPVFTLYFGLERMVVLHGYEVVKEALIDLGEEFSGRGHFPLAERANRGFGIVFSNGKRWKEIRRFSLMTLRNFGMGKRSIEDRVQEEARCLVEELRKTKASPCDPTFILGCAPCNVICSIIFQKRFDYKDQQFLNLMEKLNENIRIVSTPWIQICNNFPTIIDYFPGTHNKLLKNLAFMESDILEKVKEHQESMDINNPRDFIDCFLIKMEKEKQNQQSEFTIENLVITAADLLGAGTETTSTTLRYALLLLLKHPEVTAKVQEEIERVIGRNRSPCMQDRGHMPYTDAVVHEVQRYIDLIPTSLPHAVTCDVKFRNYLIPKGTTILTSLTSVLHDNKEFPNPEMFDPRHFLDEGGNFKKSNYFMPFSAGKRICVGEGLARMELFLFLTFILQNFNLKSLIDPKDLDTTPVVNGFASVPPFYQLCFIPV
In the case of `CCC(=O)Nc1ccc(/C(C)=N\NS(=O)(=O)c2ccc(C)cc2)cc1`, the AC50 is reported as 3.98 µM (active). In the case of `COC(=O)[C@@H]1CC[C@H](C)[C@@H](c2ccc(C)cc2)N1C(=O)c1ccc(/C=N\O[C@@H](C)CN2CCCCc3nc(C)c(C)cc32)cc1`, the activity, negative = inhibition is reported as -15.5% [at 11.4 µM] (inactive). With `COc1ccc(NC(=O)CN2c3cccc4cccc(c34)S2(=O)=O)cc1` the AC50 was 10 µM (active). For `Cc1ccc(CCN2CC(C(=O)NCCCN(C)Cc3ccccc3)CC2=O)cc1` (centres undefined), the AC50 was “inactive”. `c1ccc(C(c2ccccc2)N2CC[C@@]3(CCCNC3)C2)cc1` was tested, and the AC50 was “inactive”. For `CCCSc1nc(NCc2ccco2)c2c3c(sc2n1)COC(C)(C)C3`, the AC50 was 7.08 µM (active). For `CCCCCCCCCCCCCCCCCC(=O)O[C@H](CC(=O)O)C[N+](C)(C)C`, the AC50 was “inactive”. `CN(C)S(=O)(=O)Oc1cccc(C(=O)Nc2ccccc2Cl)c1` was tested, and the AC50 was 2.82 µM (active). With `COc1ccc(-c2cc(C(=O)O)c3c(C)nn(-c4ccccn4)c3n2)cc1` the AC50 was “inactive”. In the case of `COc1cccc(Cn2c(=O)c(-c3cccs3)nc3cnc(N4CCN(C)CC4)nc32)c1`, the AC50 is reported as “inactive”. For `COc1ccc(OCCNS(=O)(=O)c2ccc3oc4ccccc4c3c2)cc1`, the AC50 was 2.24 µM (active). With `O=C(CSCc1c(F)cccc1Cl)NCC1CCCO1` (centres undefined) the AC50 was 11.2 µM (active). `O=C(CSc1nncn1-c1ccccc1)Nc1ccc(N2CCOCC2)cc1` was tested, and the AC50 was “inactive”. In the case of `COC(=O)C/C=C\[C@@H](C)[C@@H](/C=N\OC[C@@H](O)COCc1ccco1)NS(=O)(=O)c1ccc(C)cc1`, the activity, negative = inhibition is reported as -9.48% [at 11.4 µM] (inactive). For `CN(C)Cc1ccccc1-c1cncnc1NCc1cccs1`, the AC50 was “inactive”. `NCCNS(=O)(=O)c1ccc(N)cc1` was tested, and the activity, negative = inhibition was -4.78% [at 11.4 µM] (inactive). For `O=C(c1ccncc1)N1CCC[C@@]2(CCN(c3ccccn3)C2)C1`, the AC50 was 6.31 µM (active). With `COC(=O)[C@@]1(Cc2ccc(F)cc2)[C@@H]2C(=CC(=O)[C@H]2CC(=O)C(=O)N2CCCC2)CN1C(=O)c1ccccc1` the AC50 was 31.6 µM (active). For `S=C1SCN(C2CCCCCCCCCCC2)CN1C1CCCCCCCCCCC1`, the AC50 was 3.98 µM (active). `Nn1c(SCC(=O)N2CCOCC2)nnc1-c1ccccc1Cl` was tested, and the AC50 was “inactive”. For `COc1ccc2[nH]cc(CCNc3cc(-c4ccccc4C(F)(F)F)ncn3)c2c1`, the AC50 was 10 µM (active). `COC(=O)[C@@]1(Cc2ccc(OC)cc2)[C@H]2c3cc(C(=O)N4CCCC4)n(CCn4cc([N+](=O)[O-])nc4C)c3C[C@H]2CN1C(=O)c1ccccc1` was tested, and the AC50 was “inactive”. `C[C@@]1(C(=O)O)NCCc2cc(O)c(O)cc21` was tested, and the AC50 was “inactive”. In the case of `CCn1c(CCNC(=O)c2ccccc2Cl)n[nH]c1=S`, the AC50 is reported as “inactive”. With `Cc1cc(NC(=O)Nc2ccc3c(ccn3C)c2)sn1` the AC50 was 3.16 µM (active). With `O=C(O)/C=C\c1ccc(O)c(O)c1` the AC50 was “inactive”. In the case of `Fc1ccc2c(c1)C(c1ccncc1)=NNC(c1ccc(Cl)cc1)=N2`, the AC50 is reported as 0.224 µM (active). For `O=C(O)/C=C(/C(=O)O)[C@]12CCN3CC4=CCO[C@@H]5CC(=O)N[C@@H]1[C@H]5[C@H]4C[C@H]32`, the activity, negative = inhibition was -10% [at 11.4 µM] (inactive). With `Cn1c(C(F)(F)F)nc2c(=O)oc3ccccc3c21` the AC50 was “inactive”. With `Cn1c(CNC(=O)Nc2ccccc2)nnc1SCc1ccccc1` the AC50 was 7.08 µM (active). In the case of `CCOC(=O)n1c(=O)n(Cc2c(Cl)cccc2Cl)c2ccccc21`, the AC50 is reported as 2 µM (active). `Cn1c(=O)c(-c2cccc(C#N)c2)nc2cnc(Oc3ccccc3)nc21` was tested, and the AC50 was “inactive”. With `CC(C)C(=O)NCCn1ccc2ccccc21` the AC50 was 6.31 µM (active). For `c1ccc(-c2cccc(N3CCC4(CCNCC4)CC3)c2)cc1`, the AC50 was “inactive”. `COC(=O)[C@@]1(Cc2ccc(F)cc2)[C@H]2c3cc(C(=O)N4CCCC4)n(CCc4c[nH]c5ccc(OC)cc45)c3C[C@H]2CN1C(=O)c1ccccc1` was tested, and the AC50 was 7.94 µM (active). In the case of `Cc1cccc(CNc2ccnc(-c3ccccc3Cl)n2)c1`, the AC50 is reported as 1.26 µM (active). In the case of `CCOc1ccc(CN(C(=O)c2oc3ccccc3c2C)C2CCS(=O)(=O)C2)cc1` (centres undefined), the AC50 is reported as 1.41 µM (active). For `O=S(=O)(c1ccc(Cl)s1)N1CCc2ccccc2C1`, the AC50 was 0.708 µM (active). For `COc1ccccc1CN1C(=O)c2ccncc2C1=O`, the AC50 was 14.1 µM (active). In the case of `O=C(c1cccc(F)c1)N1CCC2(CCN(Cc3nccs3)CC2)CC1`, the AC50 is reported as 1.58 µM (active). With `Cc1ccc(C(=O)N2CCN(c3ccc(C(F)(F)F)cn3)CC2)cc1` the AC50 was 25.1 µM (active). With `CCn1c(SCC(=O)NC(=O)NCc2ccco2)nnc1-c1cccs1` the AC50 was 14.1 µM (active). In the case of `CCCCNC(=O)CCC(=O)Nc1ccc2nc(N3CCOCC3)cc(C)c2c1`, the AC50 is reported as 25.1 µM (active). For `CCCS(=O)(=O)N1CCN(CC2CC=CCC2)CC1` (centres undefined), the AC50 was 3.98 µM (active). `CC(NC(=O)c1ccc(N2CCCC2=O)cc1)c1ccccc1` (centres undefined) was tested, and the AC50 was “inactive”. In the case of `O=c1c(-c2cccc(F)c2)nc2cncnc2n1Cc1ccccc1Cl`, the AC50 is reported as 0.794 µM (active). In the case of `CCOC(=O)COc1ccc(/C=C/[N+](=O)[O-])c(OCC(=O)OCC)c1`, the AC50 is reported as 6.31 µM (active). With `Cc1cccc(Oc2coc3cc(OC(=O)c4cccs4)ccc3c2=O)c1` the AC50 was 3.98 µM (active). `CCOC(=O)N/N=C1/C[C@@H](O)[C@@H](O)[C@@H]2[C@@H]3C(=O)N(C(C)(C)C)C(=O)[C@H]3CC[C@@H]12` was tested, and the activity, negative = inhibition was -19.4% [at 11.4 µM] (inactive). `CCOCc1cnc(C)nc1NCC(=O)c1c(C)[nH]c2ccccc12` was tested, and the AC50 was “inactive”. For `CNC(C)c1cc(OC)ccc1OC` (centres undefined), the AC50 was “inactive”. In the case of `CCOC(=O)CSc1nc(-c2ccccc2)nc2ccccc12`, the AC50 is reported as 4.47 µM (active). `CCCOc1ccc(-c2nc(N)n[nH]2)cc1` was tested, and the AC50 was “inactive”. For `CCNCc1cc(OCC)c(OCC(=O)NCCc2ccccc2)cc1Cl`, the AC50 was 1.58 µM (active). With `C[C@@H](C(=O)NCCF)[C@H]1C[C@]1(C)[C@H](NC(=O)OCc1ccccc1)c1ccccc1` the AC50 was 1.26 µM (active). `CCOC(=O)N/N=C1/C[C@@H](O)[C@@H](O)[C@@H]2[C@@H]3C(=O)N(CC)C(=O)[C@H]3CC[C@H]12` was tested, and the activity, negative = inhibition was -7.53% [at 11.4 µM] (inactive). `COc1ccc(CCN(C)CCC(=O)Nc2c(C)cc(C)cc2C)cc1OC` was tested, and the AC50 was “inactive”. `CC(=O)N1CCC2(CC1)CN(c1ccncc1)C2` was tested, and the AC50 was “inactive”. With `CC(=O)CC(=O)[C@@]1(O)CC[C@@H]2[C@@H]3C=C(C)C4=CC(=O)CC[C@@H]4[C@H]3CC[C@]21C` the AC50 was 5.01 µM (active). For `Cc1cc(C)n(CC(O)COc2ccccc2)n1` (centres undefined), the AC50 was 8.91 µM (active). With `Clc1ccc([C@H](Cn2ccnc2)OCc2csc3c(Cl)cccc23)c(Cl)c1` the AC50 was 0.251 µM (active). With `O=c1c(-c2ccc(Cl)cc2)nc2cnc(N3CCOCC3)nc2n1C1CC1` the AC50 was “inactive”. In the case of `COc1ccc(NC(=O)CSc2nnc(C3CC3)n2-c2ccccc2)cc1`, the AC50 is reported as 20 µM (active). For `Cc1ccc(CNC(=O)CCNS(=O)(=O)c2ccc3c(c2)c(=O)n(C)c(=O)n3C)cc1`, the AC50 was “inactive”. For `N#Cc1nc(-c2cccs2)oc1NCc1ccccc1`, the AC50 was 1.58 µM (active). With `CCN1C(=O)[C@H]2[C@@H]3[C@H](O)[C@H](O)CC(=O)[C@H]3CC[C@H]2C1=O` the activity, negative = inhibition was -13.9% [at 11.4 µM] (inactive) and -20% [at 11.4 µM] (inactive). With `C/C(=N\NC(=O)COc1ccc([N+](=O)[O-])cc1)C(C)(C)C` the AC50 was “inactive”. With `CN(C)c1ncc2nc(-c3ccc(Cl)cc3)c(=O)n(Cc3ccc(F)cc3)c2n1` the AC50 was “inactive”. In the case of `Cc1noc(C)c1-c1nccc(N(C)C)n1`, the AC50 is reported as “inactive”. For `COc1ccc(/C=C/C(=O)Nc2ccccc2C(=O)N2CCCC2)cc1`, the AC50 was “inactive”. `Cc1nc(SC2CC(=O)N(c3ccc([N+](=O)[O-])cc3)C2=O)nc2c1CCCC2` (centres undefined) was tested, and the AC50 was 4.47 µM (active). For `Cc1nc2ncnn2c(C)c1CCC(=O)NCCC1=CCCCC1`, the AC50 was “inactive”. `CCCCSc1nnc(-c2ccc(C)cc2)n1C` was tested, and the AC50 was 14.1 µM (active). In the case of `CN(c1ccc(C(=O)NCC2CCCO2)cc1)S(=O)(=O)c1ccccc1` (centres undefined), the AC50 is reported as “inactive”. With `COc1ccc2[nH]cc(CCNc3nc(-c4ccc(N(C)C)cc4)nc4ccccc34)c2c1` the AC50 was 7.94 µM (active). For `CN(C)c1ncnc2ccc(-c3ccccc3C(F)(F)F)cc12`, the AC50 was 3.98 µM (active). `CCC(=O)NNc1cc(=O)c2c(=O)n(C)c(=O)n(C)c2[nH]1` was tested, and the AC50 was “inactive”. In the case of `CC(C)[C@@H](OCc1ccccc1)[C@H](C)/C=N\O[C@@H](C)c1cn([C@H](CO)Cc2ccccc2)nn1`, the activity, negative = inhibition is reported as -16.9% [at 11.4 µM] (inactive) and -29.7% [at 11.4 µM] (inactive). For `O=C1CC[C@H](N2C(=O)c3ccccc3C2=O)C(=O)N1`, the AC50 was “inactive”. For `Cc1cccc(CNc2cc(-c3cccc(C#N)c3)ncn2)c1`, the AC50 was 6.31 µM (active). For `Cn1nnnc1SCc1ccccc1[N+](=O)[O-]`, the AC50 was 25.1 µM (active). With `O=C(CCOc1ccccc1)Nc1ccccc1` the AC50 was 3.55 µM (active). With `O=C(O)c1cccc(N2CCCC2=O)c1` the AC50 was 31.6 µM (active). `NNC(=O)Cc1cccnc1` was tested, and the activity, negative = inhibition was 7.22% [at 11.4 µM] (inactive). For `Cc1ccc(S(=O)(=O)N[C@H]2COC(=O)C/C=C\[C@H](C)[C@@H](NS(=O)(=O)c3ccc(C)cc3)COC(=O)C/C=C\[C@@H]2C)cc1`, the activity, negative = inhibition was 18.4% [at 11.4 µM] (inactive). `Cc1cccc(Oc2ncnc3onc(C)c23)c1C` was tested, and the AC50 was 5.01 µM (active). With `FC(F)(F)c1nnc2c(Sc3ccc(Cl)cc3)nc3ccccc3n12` the AC50 was “inactive”. In the case of `COc1cccc(C(=O)N(Cc2ccccc2)Cc2cc3cc4c(cc3[nH]c2=O)OCCO4)c1`, the AC50 is reported as 15.8 µM (active). `COc1cccc(Sc2cc(N3CCOCC3)nc(-c3ccccc3)n2)c1` was tested, and the AC50 was 14.1 µM (active).
